Rows were chosen to be rich in hits. Some 1.8% of all compounds tested hit in one or more screens of this group.
Pin1 inh: blocks the human prolyl isomerase Pin1; Q13526; Pin1 FP peptide displacement, HiFluor488, 10 min; Potency, µM (series often up to 115 µM), for inactives: at the highest dose activity, negative = inhibition, actives largely listed as inhibitors; 390,000 compounds, 0.009% hits; active = well fitted inhibition curve with a large enough effect in the polarisation, with a control signal flat, not every such curve was filed as active; inconclusive = small, poorly fitted or top-dose-only effect, or effect the other way, or a change in a side signal; inactive = no such curve, though single readings can be large or run the other way; the % refers to the polarisation; also: % is scaled to controls: 0 for no effect and ±100 for the full control effect
Tb PGK inh: T. brucei PGK inhibition | PGK/GAPDH coupled, Kinase-Glo luminescence, 60 min | Potency, µM (series often up to 57.5 µM), for the others: at the highest dose activity change, negative = inhibition, usual class: inhibitors | 380,000 compounds, 0.043% hits | P07378; also: % is scaled to controls: 0 for no effect and ±100 for the full control effect; nearly all actives have a fitted effect of over 60% in size
Target sequence (P07378 whole entry, looked up): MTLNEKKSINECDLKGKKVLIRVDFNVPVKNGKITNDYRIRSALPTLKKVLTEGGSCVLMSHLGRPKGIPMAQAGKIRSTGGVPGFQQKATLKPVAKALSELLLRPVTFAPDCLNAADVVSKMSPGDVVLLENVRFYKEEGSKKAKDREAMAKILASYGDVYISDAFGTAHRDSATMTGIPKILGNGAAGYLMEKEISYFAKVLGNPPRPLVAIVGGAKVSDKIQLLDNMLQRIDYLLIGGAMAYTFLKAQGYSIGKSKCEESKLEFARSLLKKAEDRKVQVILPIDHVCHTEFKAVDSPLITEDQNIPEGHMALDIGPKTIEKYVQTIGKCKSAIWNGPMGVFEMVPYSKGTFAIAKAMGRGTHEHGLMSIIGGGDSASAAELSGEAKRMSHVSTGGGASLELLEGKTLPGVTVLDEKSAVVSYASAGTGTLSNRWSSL
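Luminescent ATP detection (Kinase-Glo Plus) follows a 60-minute room-temperature incubation, with wells lacking PGK as controls. Buffer: 100 mM TEA (pH 7.6), 5 mM MgCl2, 0.01% Tween-20. Coupling enzyme GAPDH (100 nM final) supplies unstable 1,3-BPG in-well.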
GLP-1R inv ag: acts as inverse agonist at human GLP-1 receptor. P43220. HEK293 GLP-1R CRE-luciferase, luminescence, 24 h; GLP-1R form is constitutively active. Potency, µM (doses to about 38.3 µM), inactives show at the top dose activity change, negative = inhibition, usual class: inhibitors. 410,000 compounds, 1.6% hits. AID 624417; also: % is scaled to controls: 0 for no effect and ±100 for the full control effect; nearly all actives have a fitted effect of over 55% in size
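Seeding at 200 cells/uL, 12 h culture, 24 hr compound treatment, then luciferase reagent and a luminescence read; cells are HEK293 stably expressing a constitutively active GLP-1R plus cAMP-responsive luciferase.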
Tb PFK inh: inhibitors of T. brucei phosphofructokinase; T. brucei PFK, ADP-Glo luminescence; Potency, µM (series often up to 57.5 µM), without a hit: top-dose activity, negative = inhibition, usual class: inhibitors; 330,000 compounds, 0.17% hits; AID 485367;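 also: 0% = uninhibited 1x PFK enzyme wells and -100% = no-enzyme wells; nearly all actives have a fitted effect of over 60% in size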
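Luminescent ADP detection (ADP-Glo, two-step: ATP depletion then ADP-to-ATP conversion for luciferase) reported PFK activity after 45 min room-temperature reaction of 1.25 nM enzyme with 0.5 mM F6P and 0.1 mM ATP at pH 8.0.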
GLP1R ag: GLP-1 receptor (human) agonism; HEK293 GLP-1R CRE-luciferase, luminescence, 4-6 h; cells express a hypersensitive GLP-1R form; AID 624172; Potency, µM (series often up to 45.6 µM), for inactives: at the highest dose activation, actives largely listed as activators; 380,000 compounds, 0.007% hits; also: % of control where 0% means no effect
GLP1R cytotox: cytotoxicity in counter-screen for GLP-1R inverse agonists; AID 624418; Potency, µM (titrated, usually from 38.3 µM), for inactives: top-dose activity change, negative = inhibition, usual class: inhibitors; 410,000 compounds, 0.13% hits; HEK293 cAMP-luciferase reporter cells, luminescence, 24 h;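 also: loss of luciferase light is scored as toxicity; % is scaled to controls: 0 for no effect and ±100 for the full control effect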
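A 23 nL compound transfer followed 12 hours of cell culture at 37 deg C; exposure then lasted 24 hr. Luciferase assay detection reagent was dispensed and plates read for luminescence after a 12 min room-temperature wait.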
* hit, by the source's call; i = inactive; ? = inconclusive; nt = no result shown. Unless noted, calls follow the shape of the dose curve; as a rule, active = well fitted curve in the direction sought with a large enough effect; inconclusive = small, poorly fitted or top-dose-only effect, or another doubt; inactive = no such curve, though single readings can be large; an effect the other way counts as inactive or inconclusive. Potency is read from the fitted curve at half-maximal effect.

SMILES	Pin1 inh	Tb PGK inh	GLP-1R inv ag	Tb PFK inh	GLP1R ag	GLP1R cytotox
O=C(c1cccs1)c1cn(Cc2ccccc2Cl)c2ccccc12	6%	-5%	-19%	0%	5%	-9%
CC(C)c1cccc(C(C)C)c1OC(=O)NC(=O)c1c(F)cccc1F	-3%	0%	8.9µM*	1%	-3%	11%
COc1cc(CC(C)N)c(OC)cc1Br (stereo not drawn)	nt	nt	nt	nt	-4%	nt
CN1CCC2(CC1)c1ccccc1-c1ccccc12	3%	11%	11µM*	nt	-4%	?
Cc1ccc(OCC(=O)N2CCN(C3CCC(c4ccccc4)CC3)CC2)cc1 (stereo not drawn)	?	-2%	11µM*	-2%	9%	0%
COc1ccc(OC)c2sc(N(CCCN(C)C)C(=O)CCS(=O)(=O)c3ccccc3)nc12	?	1%	?	8%	-27%	10µM*
Cc1ccc(CCNC(=O)Cn2nc(C)c3c(C)n(-c4ccc(C)cc4)nc3c2=O)cc1	34%	11%	-27%	nt	nt	1%
CC1CCC(NC(=O)CN2CCN(S(=O)(=O)c3ccc(Br)s3)CC2)CC1 (stereo not drawn)	nt	5%	10µM*	nt	-1%	?
O=C1NC(=O)C(=Cc2ccco2)C(=O)N1	?	11µM*	3%	nt	-1%	-7%
CC(C)CCC(=O)OC1CCC2C3CCC4=CC(=O)CC[C@]4(C)C3CC[C@]12C (stereo partly drawn)	nt	nt	nt	nt	-4%	nt
Cc1ccc(C(C#N)=Cc2ccc3c(c2)OCO3)cc1	nt	-5%	10µM*	nt	0%	-12%
CCCCOc1ccc(CN2CCN(CCO)CC2)cc1	2%	i	-5%	5%	-9%	-13%
CN(C(=O)CSc1nc2ccc(NC(=O)COc3ccc(Cl)cc3)cc2s1)c1ccccc1	22%	3%	5.6µM*	nt	nt	-9%
COC(=O)C1=C(c2ccc(OCc3ccccc3)cc2)C[C@@H]2CC[C@H]1N2C(=O)NCc1ccc(C(C)(C)C)cc1	nt	3%	4.5µM*	nt	-1%	-3%
Cc1ccc2sc(N(CCCN(C)C)C(=O)CCS(=O)(=O)c3ccccc3)nc2c1C	-2%	-6%	?	0%	-3%	?
Cc1ccc2nc(-c3ccccc3)cc(C(=O)N3CCN(c4ccccc4O)CC3)c2c1	-1%	-7%	10µM*	-2%	-7%	?
COC(=O)C1=C(c2ccc(-c3ccccc3)c(F)c2)C[C@@H]2CC[C@H]1N2C(=O)N1CCCCC1	?	i	11µM*	0%	6%	2%
CCc1nn2c(=O)cc(N3CCN(C)CC3)nc2s1	5%	nt	nt	nt	nt	nt
CCC(C)NCCOCCOc1ccc(Cl)c2ccccc12 (stereo not drawn)	0%	7%	1.6µM*	-1%	-2%	?
Cc1nnc2n1-c1sc(CCc3ccc(CC(C)C)cc3)cc1C(c1ccccc1Cl)=NC2C (stereo not drawn)	nt	nt	nt	nt	1%	nt
CCCCCCCCCCCCCCCCn1cc[n+](C)c1	4%	-4%	7.1µM*	0%	-3%	?
COC(=O)C1=C(c2ccc(F)cc2OCc2ccccc2)C[C@@H]2CC[C@H]1N2C(=O)NCc1ccccc1C(F)(F)F	8%	-3%	13µM*	3%	7%	-18%
